Assay [1] in a line: NCI Yeast Anticancer Drug Screen. Data for the rad50 strain (AID 155).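 Note: 0% = growth of vehicle-only cultures of the same strain.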 The conditions noted are these: S. cerevisiae rad50 strain growth inhibition, stronger effect = higher value. In short, it runs like this: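 Yeast carrying a defined DNA repair defect were exposed to test compounds, and growth was compared with vehicle-treated controls to give percent inhibition.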
Assay [2] can be described thus: NCI Yeast Anticancer Drug Screen. Data for the mec2-1 strain (AID 157). The conditions noted are these: S. cerevisiae mec2-1 strain, stronger effect = higher value. The procedure, abridged:
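mec2-1 yeast strain, carrying an alteration in DNA damage repair or cell cycle control, was exposed to compounds; growth inhibition was measured relative to vehicle-treated controls.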

Assay [3] in a line: NCI Yeast Anticancer Drug Screen. Data for the sgs1 mgt1 strain (AID 161).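 Note: 0% = growth of cultures given vehicle only.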 The conditions noted are these: S. cerevisiae sgs1 mgt1 strain, stronger effect = higher value. The procedure, abridged:
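This yeast growth screen uses a strain with defined DNA-repair lesions; compound-treated growth is compared with vehicle-treated growth.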

The nature of assay [4]: NCI Yeast Anticancer Drug Screen. Data for the cln2 rad14 strain (AID 165).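 Note: 0% = growth equal to vehicle treated cultures.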 As to conditions: S. cerevisiae cln2 rad14 strain, stronger effect = higher value. In short, it runs like this: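 Yeast carrying cln2 and rad14 alterations (cell cycle control and DNA damage repair) were exposed to compounds. Growth inhibition was measured against vehicle-treated controls.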
Assay [5] can be described thus: NCI Yeast Anticancer Drug Screen. Data for the bub3 strain (AID 167). As to conditions: S. cerevisiae bub3 mutant strain, stronger effect = higher value. In short, it runs like this: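 Compounds were applied to a genetically altered yeast strain carrying a cell-cycle control defect. Growth inhibition was scored against vehicle-treated controls.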
A short description of assay [6]: NCI Yeast Anticancer Drug Screen. Data for the mlh1 rad18 strain (AID 175). The conditions noted are these: S. cerevisiae mlh1 rad18 strain growth inhibition, stronger effect = higher value. In short, it runs like this: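 Growth inhibition of the yeast strain was measured after compound exposure and expressed relative to vehicle-treated controls. The strain carries defined defects in DNA damage repair.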

Setting [7] is: at 5.0 µM (retest, dose inferred, filed as 0.5).
Where [8] appears, read: at 50.0 µM (retest, dose inferred, filed as 5.0).

Compounds without any hit were thinned out: in the full panel of roughly 79,000, 15% have a hit. Unmarked numbers belong to inactive results. Calls of active or inactive are those of the source. Cut-off read from the data, not from the text of the source: active = growth inhibition above about 70%; inactive = the rest. *1 amine or outer side, *2 acyl side, *3 side chain or, on linkers, in order; H or OH if unused. Where a SMILES comes first, the peptide text is derived from it. [ ]: non-standard residue; d: D form. The star is where a group is joined. X5 = CCC(=O)CC1CC(C)CC(C(=O)[*:2])N1[*:1]; X4 = CCCCCCCCC(C)C(=O)*; Aib = CC(C)(N)C(=O)O; X6 = CC(CN(C)CCO)N*

Take `CCCCCCCCC(C)C(=O)N1CCCC1C(=O)N1C(CC(=O)CC)CC(C)CC1C(=O)NC(C)C(=O)NC(C)(C)C(=O)NC(C)(C)C(=O)NC(C(=O)NC(C)C(=O)NC(C)(C)C(=O)NC(C)(C)C(=O)NC(C)CN(C)CCO)C(C)CC` (stereo not given) (X4-P[X5]A[Aib][Aib]IA[Aib][Aib]-X6; configuration not given here): the growth inhibition in assay [1] (setting [7]) is 98% (active); in assay [1] (setting [8]), 100% (active); in assay [1] (at 50.0 µM), 91.6% (active); in assay [2] (setting [7]), 99% (active); in assay [2] (setting [8]), 100% (active); in assay [2] (at 50.0 µM) it was 93.5% (active). The growth inhibition is 99% (active) in assay [3] (setting [7]); 100% (active) in assay [3] (setting [8]); 92.8% (active) in assay [3] (at 50.0 µM); 99% (active) in assay [4] (setting [7]); 99% (active) in assay [4] (setting [8]); 90.9% (active) in assay [4] (at 50.0 µM). Moreover, the growth inhibition in assay [5] (setting [7]) was 99% (active); in assay [5] (setting [8]) it was 99% (active); in assay [5] (at 50.0 µM) it was 92.4% (active); in assay [6] (setting [7]), 99% (active); in assay [6] (setting [8]), 99% (active); in assay [6] (at 50.0 µM), 89.7% (active).
As for `C=c1c2ccccc2oc2nc3[nH]c(N)c(C#N)c(N)c3c(=N)c12`, the growth inhibition is 16% in assay [1] (setting [7]); 82% (active) in assay [1] (setting [8]); 74% (active) in assay [1] (at 50.0 µM); 1% in assay [2] (setting [7]); 70% (active) in assay [2] (setting [8]); 75% (active) in assay [2] (at 50.0 µM). Also, the growth inhibition in assay [3] (setting [7]) is 11%; in assay [3] (setting [8]), 79% (active); in assay [3] (at 50.0 µM), 73.8% (active); in assay [4] (setting [7]), 17%; in assay [4] (setting [8]), 74% (active); in assay [4] (at 50.0 µM), 48.5%. In addition, the growth inhibition was 18% in assay [5] (setting [7]); 79% (active) in assay [5] (setting [8]); 81.7% (active) in assay [5] (at 50.0 µM); 7% in assay [6] (setting [7]); 75% (active) in assay [6] (setting [8]); 69.2% in assay [6] (at 50.0 µM).
On to `CCCCCCCCCCCCN1C(C)=CS/C1=C\C=C\c1scc(C)[n+]1CCCCCCCCCCCC`, for which the growth inhibition in assay [1] (setting [7]) is 9%; in assay [1] (setting [8]), 94% (active); in assay [1] (at 50.0 µM), 88% (active); in assay [2] (setting [7]), -4%; in assay [2] (setting [8]), 97% (active); in assay [2] (at 50.0 µM) it was 89.2% (active). The growth inhibition in assay [3] (setting [7]) is 18%; in assay [3] (setting [8]), 96% (active); in assay [3] (at 50.0 µM), 84.7% (active); in assay [4] (setting [7]), 4%; in assay [4] (setting [8]), 91% (active); in assay [4] (at 50.0 µM), 85% (active). The growth inhibition in assay [5] (setting [7]) is 23%; in assay [5] (setting [8]) it was 95% (active); in assay [5] (at 50.0 µM) it was 85% (active); in assay [6] (setting [7]), 1%; in assay [6] (setting [8]), 93% (active); in assay [6] (at 50.0 µM), 83% (active).
In the case of `CC(C)(C)c1ccc(CCO)cc1`, the growth inhibition was -10% in assay [1] (setting [7]); 7% in assay [1] (setting [8]); 33.5% in assay [1] (at 50.0 µM); -2% in assay [2] (setting [7]); -4% in assay [2] (setting [8]); 5.35% in assay [2] (at 50.0 µM). Further, the growth inhibition in assay [3] (setting [7]) was -3%; in assay [3] (setting [8]), -5%; in assay [3] (at 50.0 µM) it was 12.2%; in assay [4] (setting [7]), -2%; in assay [4] (setting [8]), -4%; in assay [4] (at 50.0 µM), -8.05%. Further, the growth inhibition was 0% in assay [5] (setting [7]); 6% in assay [5] (setting [8]); -4.15% in assay [5] (at 50.0 µM); -5% in assay [6] (setting [7]); 2% in assay [6] (setting [8]); 19.9% in assay [6] (at 50.0 µM).
Take `CCN(CC)CCNC(Cc1ccccc1)c1ccc(OCc2ccccc2)cc1` (stereo not given): the growth inhibition was 39% in assay [1] (setting [7]); 98% (active) in assay [1] (setting [8]); 86.7% (active) in assay [1] (at 50.0 µM); 28% in assay [2] (setting [7]); 98% (active) in assay [2] (setting [8]); 42.4% in assay [2] (at 50.0 µM). For the same molecule, the growth inhibition in assay [3] (setting [7]) is 42%; in assay [3] (setting [8]) it was 99% (active); in assay [3] (at 50.0 µM), 72% (active); in assay [4] (setting [7]), 35%; in assay [4] (setting [8]), 94% (active); in assay [4] (at 50.0 µM), 57.2%. For the same molecule, the growth inhibition was 49% in assay [5] (setting [7]); 99% (active) in assay [5] (setting [8]); 87.6% (active) in assay [5] (at 50.0 µM); 47% in assay [6] (setting [7]); 98% (active) in assay [6] (setting [8]); 84.8% (active) in assay [6] (at 50.0 µM).

The record behind these values is PubChem BioAssay (NCI).
